# From PubChem BioAssay (NCI)
# Where “and” joins values, the source holds several entries; their conditions need not be identical. Equal values may be shown once. This is part of a sample that, as a whole, favours compounds with a hit. Of some 83,000 tested, about 20% had one in any assay.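 Values shown are percent growth following 48 h exposure of cells in 96-well plates to a single concentration of compound; below 10 was considered active.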 Unmarked numbers belong to inactive results. Calls of active or inactive are those of the source.
# Tested on: MDA-MB-468 breast
# Assay: NCI-60 one-dose screen, 48 h (100 = growth as untreated, 0 = no growth, -100 = all killed)
# Details: 10 µM unless noted
row,Structure (SMILES),growth
1,c1ccc(-c2n[nH]c(-c3ccccn3)n2)nc1,100%
2,COc1cc2c(cc1O)CCN1C[C@@H](CC(C)C)[C@@H](O)C[C@@H]21,103%
3,CC(=O)NCc1cc(C)c(C)cc1C,93.4%
4,CCNc1nc2c(cnn2C)c(=O)[nH]1,97.4%
5,COc1ccc(-c2csc(NC(=O)c3ccc(Cc4n[nH]c(=O)c5cccnc45)cc3)n2)cc1,64.2%
6,COc1ccc(C(=O)OC2C(OC3C(O)COC(O[C@H]4C[C@H]5[C@@H]6CC=C7C[C@@H](O)CC[C@]7(C)[C@H]6CC[C@]5(C)[C@H]4[C@H](C)C(=O)CCC(C)C)C3OC(N)=O)OCC(O)C2O)cc1 (stereo not given in full),-24.5% (active)
7,CCCCCC(=O)Oc1ccc(/C(=C(\C)c2ccc(OC)cc2)c2ccc(OCCN3CCCCC3)cc2)cc1,85.3%
8,CCOC(=O)C1=C(C)Nc2nc3ccccc3n2C1c1ccccc1 (stereo not given),85.6%
9,Oc1c(Cl)cc(Cl)c2cccnc12,61% and 42.6%
10,CCN1CCN(Cc2ccc(NC(=O)c3nc4ccc5[nH]ncc5c4c4c3CCCC4)cc2C(F)(F)F)CC1,-51.9% (active)
11,CC1(C)CC[C@]2(C(=O)O)CC[C@]3(C)C(=CCC4[C@@]5(C)C[C@@H](O)[C@@H]6OC(c7cccc([N+](=O)[O-])c7)OC[C@@]6(C)C5CC[C@]43C)C2C1 (stereo not given in full),76%
12,COC(=O)c1c2c(n3ccc(C)cc13)C(=O)c1ccccc1C2=O,86.3%
13,N#CCC1=NC(c2cccs2)=Nc2ccccc2S1,82.2%
14,CC(C)N(Cc1ccc(CN(C(=O)CCl)C(C)C)cc1)C(=O)CCl,15.4%
15,CCN(CC)CC(O)CNc1c2ccc(Cl)cc2nc2ccc(OC)cc12 (stereo not given),-48.3% (active)
16,CN1CCN(c2nc(-c3cccc4ccccc34)nc3sc4c(c23)CCCCCC4)CC1,77.3%
17,C=CCNCCC#N,98.1%
18,O=C(CBr)OCc1ccc([N+](=O)[O-])o1,109%
19,CCN(Cc1ccccc1)C1CCN(Cc2cc(Br)ccc2O)CC1,25.5%
20,CCN(CC)CCNc1ccc(CO)c2oc3cc(Cl)ccc3c(=O)c12,68.1%

row,Structure (SMILES),growth
1,COC(=O)[C@@]12OC[C@]34[C@H]([C@@H](O)[C@@H]1O)[C@@]1(C)[C@H](O)C(=O)C=C(C)[C@@H]1C[C@H]3OC(=O)C(OC(C)=O)[C@@H]24 (stereo not given in full),-11.6% (active)
2,Cc1nc2sc(C(=O)Nc3ccc(Br)cc3)c(N)c2cc1C(O)c1ccccc1 (stereo not given),12.7%
3,Nc1c2c(nc3ccc(Cl)cc13)CC(c1ccccc1)CC2=O (stereo not given),-5.35% (active)
4,O=[N+]([O-])c1cc(NS(=O)(=O)c2ccccc2)ccc1NS(=O)(=O)c1ccccc1,92.9%
5,CCCCCCCCCCCCCCCCCCOc1cccc(CCOP(=O)(O)OCC[N+](C)(C)C)c1,94.2%
6,O=C(O)c1c(=O)cccc2ssc12,-50.5% (active)
7,Cc1ccc(S(=O)(=O)Oc2ccc3c4c(c(=O)oc3c2)CCCCC4)cc1,35.5%
8,O=S(=O)(c1ccc(NCSc2nc3ccccc3s2)cc1)c1ccc(NCSc2nc3ccccc3s2)cc1,95.8%
9,Clc1ncnc2scc(C3COc4ccccc4O3)c12 (stereo not given),-3.8% (active)
10,CN(C)c1nc2c([nH]1)c(=O)n(C)c(=O)n2C,101%
11,COc1cccc2c1C(=O)c1c(O)c3c(c(O)c1C2=O)C[C@@](O)(C(=O)CO)C[C@@H]3OC1C[C@H](N)[C@H](O)[C@H](C)O1 (stereo not given in full),-68.8% (active)
12,COc1ccc(-c2n[nH]nc2-c2cc3ccccc3s2)cc1O,40.8%
13,COc1ccc2c(c1)[nH]c(=O)c1c3cc(OC)c(OC)cc3cn21,11.4%
14,CC#CC(=O)N1CCC[C@H]1c1nc(-c2ccc(C(=O)Nc3ccccn3)cc2)c2c(N)nccn12,59.6%
15,O=C(CNC(=O)c1cccc2ccccc12)Nc1ccccc1Oc1cccc(O)c1,-3.16% [5 µM] (active)
16,Cc1cc2nc(CC(=O)c3ccncc3)c(=O)[nH]c2cc1C,102%
17,O=C(Cn1c(-c2ccc([N+](=O)[O-])cc2)nc2ccccc21)NNC(=O)c1cccnc1,-12.6% (active)
18,Nc1ncc(-c2cnn(C3CCNCC3)c2)cc1-c1nc2cc(Cl)ccc2o1,-94.3% (active)
19,C=C(C)[C@@H]1CC[C@]2(C(=O)O)CC[C@]3(C)[C@H](CC[C@@H]4[C@@]5(C)C/C(=C/c6cccc(I)c6)C(=O)C(C)(C)[C@@H]5CC[C@]43C)[C@@H]12,25.6%
20,O=C1c2ccccc2CN1c1ccccc1,101%
